# This is part of a sample that, as a whole, favours compounds with a hit. Of some 79,000 tested, about 15% had one in any assay. Values without a mark were called inactive. Active and inactive are the calls of the source. Rule as the data show it: active = growth inhibition above about 70%; inactive = the rest.
# Tests used:
# [1] = NCI Yeast Anticancer Drug Screen. Data for the rad52 strain (AID 147);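 also: 0% = growth of vehicle-treated control cultures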; conditions: S. cerevisiae rad52 mutant growth inhibition, stronger effect = higher value
# Outline: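 Here a repair-compromised yeast strain receives each compound; its growth is then quantified and normalised to vehicle-only controls.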
# [2] = NCI Yeast Anticancer Drug Screen. Data for the wt1 strain (AID 149);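 also: 0% = growth of vehicle-treated wt1 cultures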; conditions: S. cerevisiae wt1 strain (SPY 50644) growth inhibition, stronger effect = higher value
# Outline: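 wt1 strain grown with compound or vehicle; inhibition taken from the growth difference.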
# [3] = NCI Yeast Anticancer Drug Screen. Data for the rad50EPP+ strain (AID 151);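 also: 0% = growth of vehicle-treated control cultures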; conditions: S. cerevisiae rad50 mutant strain, stronger effect = higher value
# Outline: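 Read-out is yeast growth inhibition relative to vehicle; cells used were the rad50EPP+ strain.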
# [4] = NCI Yeast Anticancer Drug Screen. Data for the mgt1 strain (AID 153); conditions: S. cerevisiae mgt1 mutant growth inhibition, stronger effect = higher value
# Outline: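 Measured: inhibition of mgt1 yeast growth by compound, normalized to vehicle-treated cultures.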
# [5] = NCI Yeast Anticancer Drug Screen. Data for the rad50 strain (AID 155);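 also: 0% = growth of vehicle-only cultures of the same strain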; conditions: S. cerevisiae rad50 strain growth inhibition, stronger effect = higher value
# Outline: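 DNA repair mutant yeast, compound exposure, growth read-out; inhibition is taken relative to vehicle.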
# [6] = NCI Yeast Anticancer Drug Screen. Data for the mec2-1 strain (AID 157); conditions: S. cerevisiae mec2-1 strain, stronger effect = higher value
# Outline: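 Using mec2-1 yeast: add compound, measure growth, express inhibition versus vehicle-treated cultures.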
# [7] = NCI Yeast Anticancer Drug Screen. Data for the rad14 strain (AID 159);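 also: 0% = growth of vehicle-treated control cultures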; conditions: S. cerevisiae rad14 strain growth inhibition, stronger effect = higher value
# Outline: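 DNA repair-defective yeast, compound-exposed; % growth inhibition derived by comparison with vehicle-treated controls.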
# [8] = NCI Yeast Anticancer Drug Screen. Data for the sgs1 mgt1 strain (AID 161);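 also: 0% = growth of cultures given vehicle only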; conditions: S. cerevisiae sgs1 mgt1 strain, stronger effect = higher value
# Outline: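 This yeast growth screen uses a strain with defined DNA-repair lesions; compound-treated growth is compared with vehicle-treated growth.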
# [9] = NCI Yeast Anticancer Drug Screen. Data for the CLN2oe strain (AID 163);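 also: 0% = growth of vehicle-only control cultures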; conditions: S. cerevisiae CLN2oe strain, stronger effect = higher value
# Outline: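 Whole-cell yeast growth assay. A strain engineered for altered cell-cycle control received compound, and inhibition relative to vehicle-treated cultures was recorded.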
# [10] = NCI Yeast Anticancer Drug Screen. Data for the cln2 rad14 strain (AID 165);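 also: 0% = growth equal to vehicle treated cultures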; conditions: S. cerevisiae cln2 rad14 strain, stronger effect = higher value
# Outline: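 Yeast strain cln2 rad14, bearing defects in cell cycle control and DNA repair, serves as the test system; values reflect growth inhibition compared with vehicle.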
# [11] = NCI Yeast Anticancer Drug Screen. Data for the bub3 strain (AID 167); conditions: S. cerevisiae bub3 mutant strain, stronger effect = higher value
# Outline: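 In this screen, a yeast mutant lacking normal mitotic checkpoint function is challenged with compound. Relative growth versus vehicle gives the inhibition value.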
# [12] = NCI Yeast Anticancer Drug Screen. Data for the wt2 strain (AID 169);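 also: 0% = growth of vehicle-treated yeast cultures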; conditions: S. cerevisiae wt2 strain growth inhibition, stronger effect = higher value
# Outline: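 Treated yeast vs. vehicle-treated yeast: growth inhibition determined.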
# [13] = NCI Yeast Anticancer Drug Screen. Data for the sgs1 strain (AID 173);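 also: 0% = growth of vehicle-only control cultures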; conditions: S. cerevisiae sgs1 mutant, stronger effect = higher value
# Outline: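 A genetically defined yeast mutant is incubated with the test compound, and its growth is compared to that of the same strain given vehicle.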
# [14] = NCI Yeast Anticancer Drug Screen. Data for the mlh1 rad18 strain (AID 175); conditions: S. cerevisiae mlh1 rad18 strain growth inhibition, stronger effect = higher value
# Outline: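 Steps: expose repair-defective yeast to compound; measure growth; express inhibition against vehicle-treated controls.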
# [15] = NCI Yeast Anticancer Drug Screen. Data for the rad18 strain (AID 177); conditions: S. cerevisiae rad18 mutant growth inhibition, stronger effect = higher value
# Outline: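 Measured value is growth inhibition of a yeast strain bearing a DNA repair alteration, referenced to vehicle-treated cells.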
# [16] = at 5.0 µM (retest, dose inferred, filed as 0.5)
# [17] = at 50.0 µM (retest, dose inferred, filed as 5.0)
smiles,measurement,setting,value
O=Nc1cccnc1N=O,growth inhibition,[1]; at 1.2 µM,10%
same,growth inhibition,[1]; at 3.7 µM,31%
same,growth inhibition,[1]; at 11.0 µM,86% (active)
same,growth inhibition,[1]; at 33.0 µM,98% (active)
same,growth inhibition,[1]; at 100.0 µM,98% (active)
same,growth inhibition,[2]; at 1.2 µM,2%
same,growth inhibition,[2]; at 3.7 µM,10%
same,growth inhibition,[2]; at 11.0 µM,37%
same,growth inhibition,[2]; at 33.0 µM,99% (active)
same,growth inhibition,[2]; at 100.0 µM,99% (active)
same,growth inhibition,[3]; at 1.2 µM,-33%
same,growth inhibition,[3]; at 3.7 µM,14%
same,growth inhibition,[3]; at 11.0 µM,64%
same,growth inhibition,[3]; at 33.0 µM,97% (active)
same,growth inhibition,[3]; at 100.0 µM,98% (active)
same,growth inhibition,[4]; at 1.2 µM,5%
same,growth inhibition,[4]; at 3.7 µM,25%
same,growth inhibition,[4]; at 11.0 µM,79% (active)
same,growth inhibition,[4]; at 33.0 µM,99% (active)
same,growth inhibition,[4]; at 100.0 µM,99% (active)
same,growth inhibition,[5]; at 1.2 µM,7%
same,growth inhibition,[5]; at 3.7 µM,21%
same,growth inhibition,[5]; [16],66%
same,growth inhibition,[5]; at 11.0 µM,52%
same,growth inhibition,[5]; at 33.0 µM,98% (active)
same,growth inhibition,[5]; [17],99% (active)
same,growth inhibition,[5]; at 50.0 µM,99.5% (active)
same,growth inhibition,[5]; at 100.0 µM,98% (active)
same,growth inhibition,[6]; at 1.2 µM,7%
same,growth inhibition,[6]; at 3.7 µM,28%
same,growth inhibition,[6]; [16],27%
same,growth inhibition,[6]; at 11.0 µM,90% (active)
same,growth inhibition,[6]; at 33.0 µM,99% (active)
same,growth inhibition,[6]; [17],99% (active)
same,growth inhibition,[6]; at 50.0 µM,99.4% (active)
same,growth inhibition,[6]; at 100.0 µM,99% (active)
same,growth inhibition,[7]; at 1.2 µM,11%
same,growth inhibition,[7]; at 3.7 µM,36%
same,growth inhibition,[7]; at 11.0 µM,99% (active)
same,growth inhibition,[7]; at 33.0 µM,99% (active)
same,growth inhibition,[7]; at 100.0 µM,99% (active)
same,growth inhibition,[8]; [16],81% (active)
same,growth inhibition,[8]; [17],99% (active)
same,growth inhibition,[8]; at 50.0 µM,99.3% (active)
same,growth inhibition,[9]; at 1.2 µM,5%
same,growth inhibition,[9]; at 3.7 µM,13%
same,growth inhibition,[9]; at 11.0 µM,34%
same,growth inhibition,[9]; at 33.0 µM,99% (active)
same,growth inhibition,[9]; at 100.0 µM,98% (active)
same,growth inhibition,[10]; [16],19%
same,growth inhibition,[10]; [17],99% (active)
same,growth inhibition,[10]; at 50.0 µM,99.3% (active)
same,growth inhibition,[11]; at 1.2 µM,9%
same,growth inhibition,[11]; at 3.7 µM,31%
same,growth inhibition,[11]; [16],76% (active)
same,growth inhibition,[11]; at 11.0 µM,86% (active)
same,growth inhibition,[11]; at 33.0 µM,98% (active)
same,growth inhibition,[11]; [17],99% (active)
same,growth inhibition,[11]; at 50.0 µM,99.5% (active)
same,growth inhibition,[11]; at 100.0 µM,98% (active)
same,growth inhibition,[12]; at 1.2 µM,2%
same,growth inhibition,[12]; at 3.7 µM,16%
same,growth inhibition,[12]; at 11.0 µM,59%
same,growth inhibition,[12]; at 33.0 µM,99% (active)
same,growth inhibition,[12]; at 100.0 µM,99% (active)
same,growth inhibition,[13]; at 1.2 µM,18%
same,growth inhibition,[13]; at 3.7 µM,63%
same,growth inhibition,[13]; at 11.0 µM,97% (active)
same,growth inhibition,[13]; at 33.0 µM,99% (active)
same,growth inhibition,[13]; at 100.0 µM,99% (active)
same,growth inhibition,[14]; [16],94% (active)
same,growth inhibition,[14]; [17],99% (active)
same,growth inhibition,[14]; at 50.0 µM,99.6% (active)
same,growth inhibition,[15]; at 1.2 µM,35%
same,growth inhibition,[15]; at 3.7 µM,86% (active)
same,growth inhibition,[15]; at 11.0 µM,94% (active)
same,growth inhibition,[15]; at 33.0 µM,98% (active)
same,growth inhibition,[15]; at 100.0 µM,98% (active)

# — PubChem BioAssay (NCI)
